Consider twelve molecules from PubChem BioAssay (Tox21).

Each structure is given as a SMILES string. Values joined by “and” are separate entries in the source; they are usually repeats but may differ in a detail not shown here. Equal values may be shown once. A number with no mark means an inactive call. Inconclusive results are not listed. Active and inactive are the calls of the source. Calls follow the shape of the dose curve; as a rule, active = well fitted curve in the direction sought with a large enough effect in the repeat runs; inconclusive = weak or mixed curves; inactive = no such curve, though single readings can be large; an effect the other way counts as inactive or inconclusive.

Test [1] is described as follows: qHTS RealTime-Glo MT Cell Viability Assay in HepG2 cells - 40 hour (AID 1224870). Also: nearly all actives have a fitted effect of over 50% in size. In a few lines:
(§1)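 Real-time viability: cells seeded at 600 per well together with NanoLuc and cell-permeant prosubstrate, compounds added after 5 h incubation. Luminescence tracked at 0, 8, 16, 24, 32 and 40 h of exposure.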
For orientation: In qHTS, concentration-response curves come from the screen itself.

The nature of test [2]: A CellTox Green Cytotoxicity Assay to monitor cytotoxicity in HEK293 cells - 40 hour (AID 1224871). Also: nearly all actives have a fitted effect of over 45% in size. Also: potency is read from the fitted curve at half-maximal effect. Summed up:
(§2)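 Dead-cell fluorescence measured kinetically: asymmetric cyanine dye, HEK293, 600 cells/well, 5 h settle, 23 nL cpd/DMSO, 37 C, reads 0–40 h every 8 h.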

A short description of test [3]: qHTS RealTime-Glo MT Cell Viability Assay in HEK293 cells - 16 hour (AID 1224872). Also: top concentration of the series differs between compounds; nearly all actives have a fitted effect of over 50% in size. In a few lines: (§3)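 Cells + reagent dispensed (600 cells/well, HEK293) → 5 h at 37 C/5% CO2 → 23 nL compound in DMSO pinned → 40 h at 37 C → luminescence read at 0, 8, 16, 24, 32, 40 h.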
The nature of test [4]: qHTS RealTime-Glo MT Cell Viability Assay in HepG2 cells - 8 hour (AID 1224873). Also: nearly all actives have a fitted effect of over 55% in size. In a few lines: as §1
Test [5] is described as follows: qHTS RealTime-Glo MT Cell Viability Assay in HEK293 cells - 40 hour (AID 1224874). Also: nearly all actives have a fitted effect of over 50% in size. The note with it: RealTime-Glo luminescence; max response: hits give low values. Summed up: (§4)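 600 HEK293 cells per well, dispensed already mixed with RealTime-Glo MT reagents. Compound dosing came 5 h later. The same wells were read for luminescence at 0, 8, 16, 24, 32 and 40 h of exposure at 37 C.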

Test [6] can be described thus: A CellTox Green Cytotoxicity Assay to monitor cytotoxicity in HEK293 cells - 24 hour (AID 1224875). Also: nearly all actives have a fitted effect of over 45% in size. Also: potency is read from the fitted curve at half-maximal effect. As to activity change: series mostly up to about 77 µM. In a few lines: as §2
Test [7] can be described thus: A CellTox Green Cytotoxicity Assay to monitor cytotoxicity in HepG2 cells - 16 hour (AID 1224876). Also: nearly all actives have a fitted effect of over 45% in size. Also: potency is read from the fitted curve at half-maximal effect. Summed up: (§5)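 First, HepG2 cells (600/well) mixed with reagent were plated; second, after 5 h at 37 C they received compounds via pintool; third, fluorescence was measured at 0 h through 40 h at 8 h intervals.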
Test [8] in a line: qHTS RealTime-Glo MT Cell Viability Assay in HepG2 cells - 32 hour (AID 1224877). Also: nearly all actives have a fitted effect of over 55% in size. Summed up: (§6)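 Real-time, nonlytic viability: 600 HepG2 cells/well mixed with NanoLuc enzyme plus prosubstrate; 5 h settle, compound (DMSO) added by pintool; luminescence monitored over 40 h at 37 C.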
Test [9] in a line: A CellTox Green Cytotoxicity Assay to monitor cytotoxicity in HepG2 cells - 24 hour (AID 1224878). Also: nearly all actives have a fitted effect of over 45% in size. Also: potency is read from the fitted curve at half-maximal effect. In a few lines: as §5
Test [10] is described as follows: A CellTox Green Cytotoxicity Assay to monitor cytotoxicity in HepG2 cells - 40 hour (AID 1224879). Also: nearly all actives have a fitted effect of over 40% in size. Also: potency is read from the fitted curve at half-maximal effect. In a few lines:
as §5

Test [11] in a line: qHTS RealTime-Glo MT Cell Viability Assay in HEK293 cells - 0 hour (AID 1224880). In a few lines:
as §4

The nature of test [12]: A CellTox Green Cytotoxicity Assay to monitor cytotoxicity in HEK293 cells - 32 hour (AID 1224881). Also: nearly all actives have a fitted effect of over 40% in size. Also: potency is read from the fitted curve at half-maximal effect. Summed up: as §2
The nature of test [13]: A CellTox Green Cytotoxicity Assay to monitor cytotoxicity in HepG2 cells - 0 hour (AID 1224882). Also: nearly all actives have a fitted effect of over 35% in size. Also: potency is read from the fitted curve at half-maximal effect. In a few lines: as §5
Test [14] in a line: A CellTox Green Cytotoxicity Assay to monitor cytotoxicity in HepG2 cells - 32 hour (AID 1224883). Also: nearly all actives have a fitted effect of over 50% in size. Also: potency is read from the fitted curve at half-maximal effect. Summed up: as §5
Test [15] is described as follows: A CellTox Green Cytotoxicity Assay to monitor cytotoxicity in HEK293 cells - 8 hour (AID 1224884). Also: nearly all actives have a fitted effect of over 35% in size. Also: potency is read from the fitted curve at half-maximal effect. In a few lines: as §2
Test [16] is described as follows: qHTS RealTime-Glo MT Cell Viability Assay in HepG2 cells - 16 hour (AID 1224885). Also: nearly all actives have a fitted effect of over 50% in size. Summed up: as §6
The nature of test [17]: qHTS RealTime-Glo MT Cell Viability Assay in HEK293 cells - 8 hour (AID 1224887). Summed up:
as §4

Test [18] in a line: A CellTox Green Cytotoxicity Assay to monitor cytotoxicity in HEK293 cells - 16 hour (AID 1224888). Also: nearly all actives have a fitted effect of over 35% in size. Also: potency is read from the fitted curve at half-maximal effect. In a few lines: as §2
The nature of test [19]: qHTS RealTime-Glo MT Cell Viability Assay in HepG2 cells - 0 hour (AID 1224889). Also: nearly all actives have a fitted effect of over 50% in size. Summed up:
as §6

Test [20] is described as follows: qHTS RealTime-Glo MT Cell Viability Assay in HEK293 cells - 24 hour (AID 1224886). Summed up:
as §3
% is scaled to controls: 0 for no effect and ±100 for the full control effect.

As to `CC(C)(O)C#CC(C)(C)O`, the Potency entry in test [1], in test [2], in test [3], in [4], in test [6] and in [7] was “inactive” in each case. Further, the Potency result in test [8], in [9], in [10], in [11], in [12] and in test [13] was “inactive” in each case. The Potency result in test [14], in test [15], in test [16], in [17], in test [18] and in test [19] was “inactive” in each case. Besides, the max response in test [5] is 4.69%.

With `Cn1cc(S(C)=O)c(=O)c2ccc(F)cc21` (stereo unspecified), the Potency result in test [1], in test [2], in test [3], in [4], in test [6] and in test [7] was “inactive” each time. In addition, the Potency result in [8], in [9], in test [10], in test [11], in test [12] and in test [13] was “inactive” each time. Besides, the Potency result in test [14], in test [15], in test [16], in [20], in test [17] and in test [18] was “inactive” in each case. Further, the Potency entry in test [19] is “inactive”. The max response in [5] is -13.8%.

Take `Cc1sccc1Br`: the Potency result in test [1], in [2], in test [3], in test [4], in [6] and in test [7] was “inactive” throughout. The Potency result in [8], in [9], in [10], in test [11], in [12] and in [13] was “inactive” throughout. The Potency entry in test [14], in [15], in test [16], in test [17], in test [18] and in [19] was “inactive” throughout. For the same molecule, in test [5], the max response was 6.36%.

With `CCCCCCCCCCCCN(CCCCCCCCCCCC)CCCCCCCCCCCC`, the Potency result in [1], in [2], in test [3], in test [4], in [6] and in test [7] was “inactive” throughout. For the same molecule, the Potency result in [8], in [9], in [10], in [11], in test [12] and in test [13] was “inactive” each time. Also, the Potency entry in test [14], in test [15], in test [16], in test [17], in [18] and in [19] was “inactive” throughout. Moreover, the max response in [5] was 0.0553%.

`CN(C)CCCSc1ccccc1NC(=O)/C=C/c1ccccc1`: the Potency result in test [1], in test [3], in test [4], in test [8], in test [11] and in [16] was “inactive” throughout. Further, the Potency result in test [20], in test [17] and in test [19] was “inactive” each time. Besides, the Potency in test [2] was 19 µM (active); in [6], 19 µM (active); in test [7], 21.3 µM (active); in test [9] it was 19 µM (active); in test [10], 19 µM (active); in test [12] it was 19 µM (active). Besides, the Potency was 19 µM (active) in test [13], 19 µM (active) in test [14], 16.9 µM (active) in test [15] and 16.9 µM (active) in test [18]. In addition, the max response in test [5] was -11.2%.

Turning to `CCCCCCCCCCCCCC=O`, the activity change, negative = cytotoxic in test [1] was -13.1% [at 6.97 µM]; in test [8], -9.48% [at 6.97 µM]; in [16] it was 0.224% [at 6.97 µM]. The cytotoxicity increase is 0.449% [at 6.97 µM] in [2]; 1.97% [at 6.97 µM] in [7]; 0.942% [at 6.97 µM] in [10]; -0.0239% [at 6.97 µM] in test [12]; 1.86% [at 6.97 µM] in test [14]; -1.61% [at 6.97 µM] in [15]. Further, the activity change, negative = cytotoxicity is 1.71% [at 6.97 µM] in test [3]; 8.28% [at 6.97 µM] in test [11]; 6.14% [at 6.97 µM] in [20]; 2.94% [at 6.97 µM] in test [17]; 15.5% [at 6.97 µM] in test [19]. The viability change, negative = cytotoxic in [4] was 0.248% [at 6.97 µM]. The max response in test [5] is 5.19%. For the same molecule, the activity change is -4.12% [at 6.97 µM, hits give high values] in [6] and -6.87% [at 6.97 µM, hits give high values] in test [18]. The cytotoxicity in [9] is 1.56% [at 6.97 µM]; in [13], 11.5% [at 6.97 µM].

As to `O=C(O)COc1nn(Cc2ccccc2)c2ccccc12`, the Potency result in [1], in [2], in test [3], in [4], in test [6] and in test [7] was “inactive” each time. Besides, the Potency entry in test [8], in test [9], in [10], in test [11], in test [12] and in test [13] was “inactive” throughout. The Potency entry in test [14], in [15], in [16], in [20], in [17] and in [18] was “inactive” throughout. In addition, the Potency entry in test [19] was “inactive”. Further, the max response in test [5] was 3.59%.

With `CCOC(C)(C)C`, the Potency result in [1], in test [2], in test [3], in [4], in [6] and in test [7] was “inactive” in each case. Moreover, the Potency result in test [8], in test [9], in test [10], in test [11], in test [12] and in [13] was “inactive” in each case. Moreover, the Potency entry in test [14], in test [15], in test [16], in test [20], in test [17] and in test [18] was “inactive” throughout. For the same molecule, in test [19], the Potency entry was “inactive”. Also, in [5], the max response is 7.98%.

Take `CC(=O)OC/C=C(\C)CC/C=C(\C)CCC=C(C)C`: the Potency entry in test [1], in test [2], in test [3], in [4], in [6] and in test [7] was “inactive” each time. For the same molecule, the Potency entry in [8], in test [9], in test [10], in test [11], in [12] and in test [13] was “inactive” throughout. Moreover, the Potency entry in test [14], in test [15], in test [16], in test [20], in test [17] and in test [18] was “inactive” throughout. The Potency result in [19] was “inactive”. Besides, in test [5], the max response was 12.3% and 2.35%.

For `CC(C)(C)NCCNC(C)(C)C`, the Potency result in test [1], in test [2], in test [3], in [4], in [6] and in [7] was “inactive” throughout. Besides, the Potency result in test [8], in test [9], in test [10], in [11], in test [12] and in test [13] was “inactive” throughout. In addition, the Potency result in [14], in test [15], in [16], in test [17], in test [18] and in test [19] was “inactive” in each case. Further, in [5], the max response is -0.754%.

Turning to `CCN1CCC[C@H]1CNC(=O)c1c(O)c(Cl)cc(Cl)c1OC`, the Potency entry in test [1], in [2], in [3], in [4], in [6] and in [7] was “inactive” each time. Further, the Potency entry in test [8], in [9], in test [10], in [11], in [12] and in test [13] was “inactive” in each case. Moreover, the Potency result in test [14], in [15], in [16], in test [20], in test [17] and in test [18] was “inactive” each time. Also, the Potency result in test [19] is “inactive”. Also, the max response in test [5] is -0.593%.

With `CN(C(=O)c1c(O)c2ccccc2n(C)c1=O)c1ccccc1`, the Potency result in test [1], in test [2], in test [3], in test [4], in test [6] and in [7] was “inactive” each time. Besides, the Potency result in test [8], in test [9], in test [10], in test [11], in test [12] and in [13] was “inactive” throughout. The Potency result in test [14], in test [15], in [16], in [20], in test [17] and in test [18] was “inactive” each time. Also, in test [19], the Potency result was “inactive”. Also, the max response in test [5] was 9.26%.
